In the library only some 2.6% were active in any assay of this set; here they are far more common.
Platelet DG rel: inhibitors of platelet dense granule secretion, primary screen, cell-based, MLPCN, human platelets. human platelet-rich plasma, SFLLRN dense granule ATP release, luminescence. inhibition, %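 (compounds screened at 7.5 µM in platelet-rich plasma)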. hit rate 0.22% among 300,000;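 active = mean replicate score, as percent of positive control, at or above 50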
Granule exo inh: LAMP-1 surface exposure blockers, TALL-104 cells – cell-based, flow cytometry, MLPCN library, primary screen. TALL-104 LAMP-1 surface exposure; cells stimulated with thapsigargin and PMA. inhibition, % at 10 µM. hit rate 0.66% among 360,000;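 active = inhibition above about 55%, limit read from the data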
ABHD5 PLIN5 PPI: ABHD5-PLIN5 interaction inhibitors, primary screen, cell lysate, split luciferase complementation, luminescence | Split G. princeps luciferase complementation, 4 h | inhibition, % at 4 µM | hit rate 0.78% among 360,000 | AID 602281, 2012;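 active = inhibition above the mean inhibition across every tested compound plus 3 SD, cut at about 22% in these data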;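 also: 0% = DMSO only wells and the 100% control is not disclosed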
Rce1 inh: yeast Rce1p protease inhibitors, primary screen, biochemical, fluorescence, cell-free homogeneous. CAAX prenyl protease 2 (Saccharomyces cerevisiae (strain ATCC 204508 / S288c)), Q03530. hit rate 0.27% among 290,000. calls only. yeast membranes, quenched prenylated peptide cleavage fluorescence;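 active = fall in fluorescence gain of 50% or more versus controls, with final raw signal at or below 3038400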;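 also: plate controls were neutral control wells for no effect and wells lacking membranes for full effect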
Target sequence (Q03530 whole entry, looked up): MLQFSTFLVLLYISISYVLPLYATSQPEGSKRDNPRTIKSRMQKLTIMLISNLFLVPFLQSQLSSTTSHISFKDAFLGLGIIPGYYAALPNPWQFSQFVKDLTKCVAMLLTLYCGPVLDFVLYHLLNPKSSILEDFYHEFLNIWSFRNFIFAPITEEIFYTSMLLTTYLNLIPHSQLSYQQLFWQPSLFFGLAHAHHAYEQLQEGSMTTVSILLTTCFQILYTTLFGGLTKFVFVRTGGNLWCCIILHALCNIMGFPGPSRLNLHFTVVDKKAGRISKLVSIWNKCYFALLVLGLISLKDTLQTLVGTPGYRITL
PfM18AAP inh: PfM18AAP inhibitors, malaria aminopeptidase, primary screen, biochemical, QFRET, recombinant enzyme; M18 aspartyl aminopeptidase (Plasmodium falciparum 3D7); H-Glu-NHMec fluorogenic cleavage; inhibition, % at 7.35 µM; hit rate 1.2% among 290,000; AID 1822, 2009;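 active = inhibition above the campaign mean inhibition over all tested compounds plus 3 SD, cut at about 28% in these data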;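 also: 0% = plate median of test compound wells and 100% = 2 mM ZnCl2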
Starred values were filed as active, the others as inactive; i = inactive; x = not tested or not shown; + = active, no number.

SMILES	Platelet DG rel	Granule exo inh	ABHD5 PLIN5 PPI	Rce1 inh	PfM18AAP inh
O=C1N=C(N2CCOCC2)S/C1=C/c1ccc(-c2ccc(F)cc2)o1	-0.1	7.8	4.0	i	-44.9
Cc1cccc2c(C(=O)Nn3cnnc3)cc(-c3ccccc3Cl)nc12	1.6	3.7	-7.3	i	44.9*
Cc1nn(-c2ccccc2)c2nc(N)c(C(N)=O)cc12	-0.5	5.0	-12.7	+	-3.4
O=S(=O)(NCCC1=CCCCC1)c1ccc(OC(F)(F)F)cc1	4.9	-0.1	1.1	i	x
COc1cc(/C=C/C(=O)c2ccc(O)cc2)ccc1OCC#N	5.0	-0.2	18.4	i	-1.6
Cc1cc(SCC(=O)N/N=C/c2ccc(O)cc2O)nc2ccccc12	12.7	1.2	-14.9	i	10.4
COc1ccc(C(=O)N/N=C/c2c(C)[nH]c(=O)[nH]c2=O)cc1	-1.7	1.2	5.8	i	-9.7
O=C(O)C1=C[C@@H](c2ccccc2)C[C@@H](OCCCCO)O1	-5.9	1.4	-2.1	i	x
COc1cccc(CNC(=O)c2cc(S(=O)(=O)N3CCOCC3)cn2C)c1	51.1*	-1.7	3.8	i	1.6
O=C(O)CCN1C(=O)/C(=C/c2ccc(-c3nc4ccccc4s3)o2)SC1=S	-3.3	98.2*	-3.9	i	8.1
Cc1ccc2c(C)c(C(=O)N(Cc3ccc(F)cc3)C3CCS(=O)(=O)C3)oc2c1 (configuration not stated)	-16.2	3.4	5.7	+	10.9
Cc1ccccc1NC(=O)c1ccc(Nc2c([N+](=O)[O-])cc([N+](=O)[O-])c3ccccc23)cc1	-3.7	0.0	4.4	i	-0.1
COc1ccc(C(=O)c2c3ccccc3[n+]([O-])n2CCCN)cc1	6.8	-3.8	-0.9	i	x
CCC1CN(C(=O)N2CCC(C(=O)NCCc3ccccc3OC)CC2)c2ccccc2O1 (configuration not stated)	12.2	0.2	-1.1	i	-8.8
Cc1ccc(N=Nc2c(N)[nH]n3c(=O)cc(C)nc23)cc1	-2.2	-2.8	3.7	i	31.2*
N#CC(=Cc1ccc(-c2ccccc2)cc1)C(=O)c1ccccc1	x	-13.1	12.8	x	x
COc1ccc(CN2CCN(C(c3ccc(F)cc3)c3ccc(F)cc3)CC2)c(OC)c1OC	-1.0	20.7	-0.5	+	x
COc1ccc(/C=C/C=C2\NC(=S)NC2=O)cc1	2.8	57.9*	-2.7	i	11.1
O=C(O)COc1ccccc1C(Nc1cccnc1)c1cc(Cl)c2cccnc2c1O (configuration not stated)	3.5	-5.3	25.9*	i	9.2
CC1CCCCN1C(=O)CN1CCN(S(=O)(=O)c2ccc(Br)cc2Cl)CC1 (configuration not stated)	x	-1.3	-5.2	x	x
O=S(=O)(Nc1ccc(-c2ccc3nncn3n2)cc1)c1ccccc1Cl	60.9*	6.1	5.1	i	x
CCOC(=O)c1c(NC(=O)CSc2nc3ccccc3[nH]2)sc2c1CC(C)(C)NC2(C)C	3.3	-1.0	-2.9	i	x
COc1ccc(C2=Nn3c(nnc3-c3ccccc3F)SC2)cc1OC1CCOC1 (configuration not stated)	x	5.8	-1.2	x	x
COc1cc(/C=C2/SC(=S)N(c3c(C)n(C)n(-c4ccccc4)c3=O)C2=O)ccc1O	6.7	3.7	-3.6	i	32.9*
N/C(=N\N=C/c1ccc(Br)cc1)N/N=C\c1ccc(Br)cc1	1.4	62.9*	-3.5	i	13.5
SMILES	Platelet DG rel	Granule exo inh	ABHD5 PLIN5 PPI	Rce1 inh	PfM18AAP inh
CSc1nc(N(CCO)CCO)c2sc3nc(-c4ccco4)c4c(c3c2n1)CCC4	7.1	-1.6	22.1*	i	3.9
Cc1ccccc1/C=N/Nc1nc2ccccc2c(=O)n1O	-13.0	-4.3	7.8	x	30.8*
O=C(Cc1noc2ccccc12)NNC(=S)Nc1ccc(Cl)cc1	1.0	4.8	-5.6	i	25.9
COC(=O)CC1(CC(N)=O)SCCS1	x	7.9	3.6	x	x
CC(NC(=O)CCc1nc2cc(S(=O)(=O)N3CCOCC3)ccc2n1C)c1ccc(S(N)(=O)=O)cc1 (configuration not stated)	55.3*	4.0	6.1	i	-0.2
S=C(Nc1ccc(Cl)cc1)NC1CCN(Cc2ccccc2)CC1	5.2	68.9*	4.6	i	2.6
CCOc1ccc(-c2cc(CCCC(=O)NCCc3ccc(OC)c(OC)c3OC)no2)cc1	3.9	-1.8	-1.7	i	7.7
O=C(CNC(=S)NC(=O)c1ccco1)c1ccccc1	-5.4	0.6	-8.2	i	28.8*
CC(C)(C)OC(=O)C[C@@H]1C/C=C\C[C@@H](CC(=O)N(CCO)Cc2ccccc2)C(=O)NC[C@H](c2ccccc2)OC1=O	x	76.0*	-4.2	x	x
Cc1cc(NC(=O)COC(=O)c2c(C)nn(-c3ccccc3)c2C)no1	1.0	0.5	-3.6	i	-10.9
CCN(Cc1ccccc1)c1ccc(N=Nc2nn(C)c(C)c2[N+](=O)[O-])cc1	6.6	-0.5	9.0	i	-0.5
COc1ccc(CCN(C)C(=O)c2ccc(S(=O)(=O)Nc3ccccc3C)cc2)cc1OC	-11.4	x	x	+	1.6
CCC(C)Nc1nnc(SCC(=O)c2c(N)n(C3CC3)c(=O)[nH]c2=O)s1 (configuration not stated)	x	-0.7	-1.8	x	x
Brc1ccc(N=Nc2ccc3ccccc3n2)cc1	69.0*	-22.1	-0.8	i	5.2
O=C(NCc1cccnc1)/C(=C/c1ccc(-c2cccc(C(F)(F)F)c2)o1)NC(=O)c1ccccc1	-0.6	-1.4	5.2	i	-3.3
Cc1ccc(/C=N/NC(=O)c2nn(C)cc2Cl)cc1	53.2*	4.2	6.8	i	0.9
CNC(=O)c1nnsc1S(=O)(=O)c1ccc(Cl)cc1	-2.3	24.4	74.5*	i	-284.7
Cc1nn(Cc2cccc(C(=O)NCC(C)C)c2)c(C)c1Br	-0.8	0.7	5.5	i	-1.5
Cc1ccc(C(=O)c2c3ccccc3[n+]([O-])n2CCO)cc1	-3.4	6.0	-6.5	+	x
C[C@]12CC[C@@H]3c4cc(O)c(O)cc4CC[C@H]3[C@@H]1CC[C@@H]2O	-2.7	0.3	21.1	i	67.4*
CCc1nc(N2CCCC2C(=O)O)c2oc3ccccc3c2n1 (configuration not stated)	-1.0	-0.6	-6.1	i	3.3
CC(/C=C/c1ccc(O)cc1)=NNc1ccccc1	x	59.0*	-5.1	x	x
O=C(Nc1ccc(Cl)cc1)C(Cl)C(=O)c1ccccc1 (configuration not stated)	29.7	96.1*	16.5	i	16.7
COc1ccc(-c2cc(C(=O)Nc3ccc(C)c(C)c3)no2)cc1	-1.8	-1.0	2.0	i	-1.0
COc1ccc(C2/C=C\CN(C(=O)c3ccc(C)cc3)[C@H](Cc3ccccc3)C(=O)N2Cc2ccc(F)cc2)cc1 (some centres not stated)	3.1	2.2	-6.7	+	x
CC1(C)CC(=O)C(=Cc2cn(CCC#N)nc2-c2ccc(Cl)cc2)C(=O)C1	-1.2	74.3*	14.4	x	1.0
O=C1c2cccc3c([N+](=O)[O-])ccc(c23)C(=O)N1CCc1ccccn1	-2.7	19.1	0.0	i	1.9
CC(C)C[C@H](N)c1nnc(S(=O)(=O)Cc2ccc(F)cc2)o1	-2.6	22.6	31.1*	i	-30.9

Bioassay records as filed in PubChem BioAssay.
